Measured values from PubChem BioAssay (NCI).
Compounds without any hit were thinned out: in the full panel of roughly 83,000, 20% have a hit.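 Values shown are percent growth following 48 h exposure of cells in 96-well plates to a single concentration of compound; below 10 was considered active.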 A number with no mark means an inactive call. The source made the active and inactive calls.

Key:
Experiment in all cases: NCI-60 one-dose screen, 48 h (100 = growth as untreated, 0 = no growth, -100 = all killed)
Conditions in all cases: 10 µM unless noted
T-47D breast = system: T-47D breast
BT-549 breast = system: BT-549 breast
MDA-MB-435 melanoma = system: MDA-MB-435 melanoma
SW-620 colon = system: SW-620 colon
MCF7 breast = system: MCF7 breast
HCT-116 colon = system: HCT-116 colon
HCC-2998 colon = system: HCC-2998 colon
KM12 colon = system: KM12 colon

Compound	growth (T-47D breast)	growth (BT-549 breast)	growth (MDA-MB-435 melanoma)	growth (SW-620 colon)	growth (MCF7 breast)	growth (HCT-116 colon)	growth (HCC-2998 colon)	growth (KM12 colon)
CN(C)Cc1ccc(NC(=O)c2cncc(C#Cc3cnc(N)c4ncccc34)c2)cc1C(F)(F)F	99%	102%	-75.1% (active)	-78.7% (active)	-72.4% (active)	47.7%	3.86% (active)	-40.4% (active)
c1ccc(Cn2cc3c(c2-c2ccccc2)CCc2cnoc2-3)cc1	67%	64.1%	13.5%	24.1%	51.3%	44.5%	58.5%	
Cc1ccccc1N1CCN(C(=S)c2ccccc2)CC1	89.1%	88.5%	103%	98.3%	88.2%	91.9%	75.3%	
CS(=O)(=O)Nc1cc(-c2ccc3ncnc(Nc4ccc(F)c(Cl)c4)c3c2)ccc1Cl	12.2%	49.4%	58.2%	75.4%	23.9%	59.5%	79.9%	
COc1ccc(CN2C(=O)OC(C)(COC(C)=O)C2=O)cc1 (centres undefined)	91.9%	107%	107%	107%	96.3%	93.5%	100%	
COc1c2c(cc3c1C(=O)N[C@@H]1[C@@H](O)[C@@H](O)[C@H](O)C[C@@H]31)OCCO2	84.9%	99.5%	108%	104%	93.9%	102%	106%	
CCCCO[C@@H]1C=C2[C@H]3CC(C)(C)C(=O)C[C@]3(C(=O)O[C@@H]3O[C@H](CO[C@@H]4O[C@H](CO)[C@@H](OC5OC(C)C(O)C(O)C5O)[C@H](O)[C@H]4O)[C@@H](O)[C@H](O)[C@H]3O)CC[C@@]2(C)[C@]2(C)CC[C@H]3C(C)(C)C(=O)CC[C@]3(C)[C@@H]12 (some centres undefined)	67.4%	57.6%	51.9%	67.5%	55.5%	64.9%	82.7%	
O=c1cc(C(F)(F)F)c2cc(-c3cc4ccccc4c(=O)o3)c(O)cc2o1	49.4%	63.6%	72.8%	86.1%	77.4%	71.7%	92.8%	
N#Cc1nn(-c2cc(=O)[nH]c3ccc(Br)cc23)c(N)c1C#N	56.1%	85.1%	95.5%	83.5%	104%	85.7%	78.5%	109%
COc1cc(C=C2C(=O)NC(=S)NC2=O)cc(CN2CCCC2)c1O	110%	114%	100%	108%	96.1%	113%	110%	110%
COc1ccc2c(c1)C(C)Cc1c(ncnc1-n1cnc3cc(C)ccc31)N2C (centres undefined)	44.6%	-3.64% (active)	-17.5% (active)	25%	16.1%	6.84% (active)	10.7%	12.2%
CS(=O)(=O)c1ccc(-c2nc3ccccc3n2CC(=O)N/N=C/c2ccccc2)cc1	82.4%	95.9%	97.2%	103%	89.3%	81%	98.9%	107%
Fc1cccc(CNc2c3ccccc3nc3ccccc23)c1	42.7%	77.1%	48.9%	22%	7.9% (active)	13.4%	29.9%	48.6%
CCCC(=O)NC(c1ccc2c(c1)OCO2)c1cc(Cl)c2cccnc2c1O (centres undefined)	23%	63.3%	37.5%	24.7%	17.5%	23.1%	43.1%	33.9%
Oc1c(I)cc(I)cc1CN(Cc1ccccn1)Cc1ccccn1	22.4%	30.7%	35.6%	22.2%	13.4%	18.1%	35.1%	26.8%
COc1cc(/C=C/C(=O)N2CCN(C(=O)c3cc(OC)c(OC)c(OC)c3)CC2)ccc1OCCCOc1cc2c(cc1OC)C(=O)N1CCC[C@H]1C=N2	7.16% (active)	-55.9% (active)	-66.4% (active)	4.48% (active)	7.86% (active)	7.83% (active)	-39% (active)	-19.5% (active)

Compound	growth (T-47D breast)	growth (BT-549 breast)	growth (MDA-MB-435 melanoma)	growth (SW-620 colon)	growth (MCF7 breast)	growth (HCT-116 colon)	growth (HCC-2998 colon)	growth (KM12 colon)
COc1cc(/C=C/c2cc(/C=C/c3ccc(O)c(OC)c3)n(C(=O)Nc3ccc(Cl)cc3)n2)ccc1O	18.5%	-14.4% (active)	2.46% (active)	9.56% (active)	5.36% (active)	4.61% (active)	4.55% (active)	3.53% (active)
CCOC(=O)c1nnn(Cc2cc(=O)oc3ccc(O)cc23)c1C	98%	110%	104%	98.2%	92.4%	96%	97.3%	102%
CC1=C(Cl)C(=O)c2cc(C)ccc2C1=O	96.9%	97.9%	105%	105%	91.2%	106%	104%	102%
Cc1cc(O)c(=O)cc2c1C[C@H]1CC(C)(C)/C=C/C[C@]3(C)Oc4cc(=O)c(O)cc(C)c4C[C@H]3C[C@H](O)[C@@]1(C)O2	2.08% (active)	1.38% (active)	18.1%	13.8%	2.97% (active)	8.37% (active)	32.4%	16.1%
N#C/C(=C\c1ccc(-c2cccc(Cl)c2)o1)C(=O)Nc1ncc(Cc2ccc(Cl)cc2)s1	20.7%	72.9%	56.5%	62.5%	54.4%	41.9%	94.3%	48.6%
O=C(NCc1ccc(Cn2c(=O)sn(-c3ccccc3)c2=O)cc1)OCc1ccc2cccc(O)c2n1	-41.7% (active)	-85% (active)	-89.9% (active)	-62.2% (active)	-43.2% (active)	-87% (active)	-71.6% (active)	-15.1% (active)
Nc1ncnc2c1N=C(c1ccc(Cl)cc1)CC(c1cccc(Nc3ccnc4cc(Cl)ccc34)c1)N2 (centres undefined)	85.9%	78.5%	58%	72.2%	19.5%	14.9%	70.4%	56.1%
CC(C)n1c2ccc(Br)cc2c2c3c(c4c5ccccc5ccc4c21)C(=O)NC3=O	63.3%	95.9%	92.4%	101%	86.2%	85.2%	103%	52.7%
Cn1cc(-c2csc(-c3cn(C)c4ccccc34)n2)c2cnccc21	67.4%	87.8%	-79.4% (active)	-47.6% (active)	10.5%	-74.6% (active)	-63.4% (active)	26.6%
CSc1ccc(N2C(=N)C(=S)N(c3ccc(C)cc3)C2=O)cc1	83%	72.2%	102%	103%	85.4%	93.7%	104%	96.5%
COc1ccc(-c2nc3ccc(C)cc3c3c2c(=O)n(C)c(=O)n3C)cc1OC	106%	120%	90%	103%	97.7%	105%	98.2%	116%
Cc1cc(N2CCN(CC(=O)Nc3ccc4c(ccn4Cc4ccccc4)c3)CC2)nc(N2CCOCC2)n1	59.6%	81.5%	92.9%	95%	79.8%	72.5%	119%	91.3%
O=c1cc(CP(=O)(O)O)c2cc(O)c(-c3ccccc3)cc2o1	101%	108%	99.2%	98.3%	96.9%	108%	102%	105%
CCCN(CCSSCCNc1nc(N(C)O)nc(N(C)O)n1)c1nc(N(C)O)nc(N(C)O)n1	61.9%	7.99% (active)	95.1%	75.1%	83.2%	41%	59.8%	48.2%
O=c1oc2c(cnc3ccccc32)cc1-c1cccc(Cl)c1	107%	115%	97%	106%	99.2%	105%	109%	110%
Nc1cc(C(=O)O)cc(-n2c(O)c(C=C3N=c4ccccc4=N3)sc2=S)c1	95.2%	103%	103%	96.8%	94.5%	99.4%	99.3%	103%
